High-throughput results: PubChem, Sanford-Burnham Center for Chemical Genomics
C8 TRAIL sens – caspase-8 TRAIL sensitization. AID 624354. NB7+C8 cells + TRAIL, ATPlite viability luminescence. actives 1% (n = 360,000). inhibition (viability loss, TRAIL sensitization), % at 10 µM;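 active = compounds causing at least 50% loss of cell viability in the single-dose screen, relative to plate controls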
SENP6 block – blocks the human protease SENP6; Q9GZR1; Recombinant SENP6 catalytic domain, aminoluciferin luminescence; inhibition, % at 10 µM; actives 1.8% (n = 330,000);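 active = inhibition above about 50% at the single tested dose, limit read from the data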;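 note: plate controls were DMSO wells with enzyme for no effect and DMSO wells lacking enzyme for full effect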
Target sequence (Q9GZR1 628-1112 limits assumed): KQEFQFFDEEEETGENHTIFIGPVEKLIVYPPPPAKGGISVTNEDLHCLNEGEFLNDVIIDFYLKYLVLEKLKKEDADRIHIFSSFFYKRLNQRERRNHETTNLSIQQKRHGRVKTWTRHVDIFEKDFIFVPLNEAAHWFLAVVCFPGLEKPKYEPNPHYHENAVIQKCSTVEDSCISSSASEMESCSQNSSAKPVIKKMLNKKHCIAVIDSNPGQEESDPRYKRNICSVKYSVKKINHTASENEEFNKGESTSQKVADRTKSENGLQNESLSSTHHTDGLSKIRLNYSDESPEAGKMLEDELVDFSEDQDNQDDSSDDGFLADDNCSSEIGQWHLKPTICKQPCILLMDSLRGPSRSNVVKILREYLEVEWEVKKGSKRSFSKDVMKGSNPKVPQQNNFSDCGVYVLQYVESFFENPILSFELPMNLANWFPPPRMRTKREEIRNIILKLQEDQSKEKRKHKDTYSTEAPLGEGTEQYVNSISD
SENP7 inh – inhibitors of human SENP7 protease | Q9BQF6 | recombinant SENP7, Z-RLRGG-aminoluciferin luminescence, 40 min | inhibition, % at 5 µM | actives 1.5% (n = 330,000) | AID 434973;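 active = inhibition above about 50% at the single test dose, limit read from the data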;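 note: plate controls were DMSO with enzyme for no effect and no enzyme buffer wells for full effect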
PPC-1+TRAIL kill – PPC-1 cancer cell killing with TRAIL present; PPC-1 cells + TRAIL, ATPLite viability luminescence; cell killing (% activity), % at 4 µM or 5 µM; actives 0.41% (n = 220,000); AID 1443;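 active = cell killing above 50% in the first pass at 4 µM, then a duplicate retest at 5 µM averaging 50% or more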;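 note: plate controls were cells with TRAIL plus DMSO for no effect and medium-only wells lacking cells for full effect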
SENP8 block-1 – inhibitors of human SENP8 protease; Q96LD8; purified SENP8, Z-RLRGG-aminoluciferin cleavage, luminescence; inhibition, % at 10 µM; actives 1.2% (n = 330,000); in the data active = inhibition above about 50%
Target sequence (Q96LD8 whole entry, looked up): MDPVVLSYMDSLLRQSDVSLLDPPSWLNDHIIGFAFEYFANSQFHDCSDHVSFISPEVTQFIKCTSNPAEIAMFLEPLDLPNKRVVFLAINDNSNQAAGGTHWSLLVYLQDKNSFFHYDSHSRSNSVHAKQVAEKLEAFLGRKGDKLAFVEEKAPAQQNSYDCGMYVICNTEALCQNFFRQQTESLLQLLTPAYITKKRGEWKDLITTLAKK
SENP8 block-2 – inhibitors of human SENP8 protease; Q96LD8; recombinant SENP8, Nedd8 substrate fluorescence; inhibition, % at 20 µM; actives 0.64% (n = 360,000); AID 602440; in the data active = inhibition mostly above about 40%, no sharp cut-off; inactive = mostly below about 27%
The depositor's hits bear a star; i = inactive; x = no result given; ! = not active in a repeat. Only some compounds are listed: those with a hit (about 3% of all), similar ones and a draw of the others.

SMILES | C8 TRAIL sens | SENP6 block | SENP7 inh | PPC-1+TRAIL kill | SENP8 block-1 | SENP8 block-2
COc1ccc(C(c2c(C)[nH][nH]c2=O)c2c(C)[nH][nH]c2=O)cc1Br | -6.7 | 21.8 | 3.9 | x | 4.7 | 22.8
CN(C)S(=O)(=O)N1CCN(C(=O)c2ccc3c(c2)OCO3)CC1 | -7.7 | -6.2 | -5.6 | x | -0.9 | 6.0
CC(=O)Nc1ccc(S(=O)(=O)Nc2ccc(N3CCOCC3)cc2)cc1 | 1.2 | -0.2 | -8.7 | -4.0 | -11.5 | 8.2
O/N=C1/CCc2cccc3cccc1c23 | -4.0 | 1.2 | -1.0 | 8.1 | 0.1 | 4.4
Cc1cc(C(=O)CSc2nc3ccccc3[nH]2)c(C)n1CC1CCCO1 (stereo not given) | 76.3* | 8.2 | 3.2 | 7.1 | -7.9 | 1.5
O=C(O)CCC(=O)N1CN2CN(C(=O)CCC(=O)O)CC([N+](=O)[O-])(C2)C1 | -21.0 | -15.4 | 3.2 | 2.2 | -2.0 | 19.2
Oc1c(C=Nc2ccc(Cl)cn2)sc2ccccc12 | 44.0 | 66.3* | 56.9* | 5.2 | 28.5 | -109.5
CSc1ccccc1NC(=S)Nc1cc(C)cc(C)c1 | -19.4 | -17.8 | -8.5 | -28.3 | -8.0 | 14.8
Nc1cccc(C(=O)OCC(=O)c2ccccc2)c1 | -2.4 | 67.6* | 70.2* | -14.5 | 54.6* | 9.9
CC(=O)N(C1=C(N2CCOCC2)C(=O)c2ccccc2C1=O)c1ccc(C(=O)O)cc1 | 16.7 | 18.0 | 33.9 | 2.7 | 19.3 | 17.5
COc1ccc(-n2c(C)cc(C3=NNC(=NC4CC4)SC3)c2C)cc1 | 4.2 | x | x | 2.3 | x | -12.5
Cc1cc(C)n2nc(C(=O)Nc3ccc4c(c3)OCCO4)nc2n1 | 50.8* | -4.2 | -13.6 | x | 8.4 | 2.0
Cc1cc2c(N=NC(=O)CCc3ccccc3)c(O)[nH]c2cc1Br | 6.3 | 2.1 | -1.7 | -16.8 | 2.7 | 28.9
COc1cc(/C=C2/SC(=S)N(Cc3ccccc3)C2=O)cc(Cl)c1O | 0.3 | x | x | x | x | 46.3*
Cc1cc(C)c(C)c(S(=O)(=O)N2CCN(c3ncnc4ccccc34)CC2)c1C | 54.8* | -4.0 | 7.2 | x | -2.6 | -222.0
O=C1CN(c2nc(-c3ccccc3)c3cc(Cl)ccc3n2)c2ccccc2N1 | 21.1 | 2.5 | 4.1 | 14.1 | -5.4 | 5.7
CCOC(=O)c1c(C)[nH]c(N=Nc2ccc(OC)cc2)c1C | -3.2 | 61.3* | 17.2 | 12.6 | 33.5 | 49.4*
O=C1C(Cl)=C(NCc2ccco2)C(=O)c2ccccc21 | 42.2 | x | x | x | x | 46.3*
O=C1C(=NO)CCc2ccccc21 | 45.9 | x | x | x | x | 41.9*
Oc1[nH]c(N=C2N=c3ccccc3=N2)c2ccccc12 | 65.1* | x | x | 27.8 | x | 16.0
O=C(CC1CCCCC1)c1c(O)c2ccccc2oc1=O | 54.2* | 15.7 | -0.3 | -1.7 | -12.2 | 11.2
CC1=NN(c2ccccc2)C(=O)C1=C(C)C | -3.8 | -4.1 | 4.6 | 6.8 | -0.1 | 41.3*
CCc1ccc(C(=O)NC(=S)Nc2ccc3c(c2)OCCO3)cc1 | 1.0 | 11.8 | -14.7 | 16.2 | -6.5 | 13.3
N#C/C(=C\c1ccccc1)C(=O)Nc1ccccn1 | -18.5 | -17.0 | 7.6 | x | 1.7 | -51.3
CCCCOc1ccc(-c2nc(=S)[nH][nH]2)cc1 | 61.5* | -11.1 | 0.2 | 16.0 | -11.1 | 9.0
SMILES | C8 TRAIL sens | SENP6 block | SENP7 inh | PPC-1+TRAIL kill | SENP8 block-1 | SENP8 block-2
Oc1c(CN2CCCCC2)cc(Br)c2cccnc12 | 50.6* | 19.2 | 12.7 | -9.3 | 15.1 | 53.1*
Cc1cc(/C=N/NC(=O)c2cccc([N+](=O)[O-])c2)c(C)n1-c1ccc(Cl)cc1Cl | 6.0 | -0.2 | 3.7 | 25.9 | -2.4 | 51.5*
O=C(O)C1C2CCCCC2=C2CCCCC2C1C(=O)c1ccccc1 (stereo not given) | -14.2 | -14.8 | 2.1 | -3.6 | -3.8 | 20.4
CCOC(=O)CCCCCC(=O)Nc1ccc2c(c1)C(=O)N([C@H](C)CO)C[C@H](C)[C@H](CN(C)C(=O)C1CCCCC1)OCCCC[C@@H](C)O2 | -3.2 | x | x | x | x | 8.9
COc1ccc(NC(=O)c2cc(-c3sc(NC(=O)c4ccccc4)nc3C)n(CCO)n2)cc1 | 10.6 | x | x | x | x | -24.9
COC(=O)[C@]1(Sc2ccc(C)cc2)CC(=O)N[C@@H]1c1ccccc1 | -6.4 | x | x | x | x | 10.2
COCCNC(=O)c1c[nH]c2ccc(S(=O)(=O)N3CCc4ccccc43)cc2c1=O | 71.0* | 4.0 | 1.2 | 43.4 | 2.7 | -18.7
CCCn1c(CCNc2nc(-c3cccc(Br)c3)cs2)nc2ccccc21 | 0.2 | x | x | x | x | 10.4
CC1=NC(=O)C(N=Nc2ccccc2C(=O)O)N1c1ccccc1 (stereo not given) | 4.6 | -6.6 | 3.6 | 0.1 | -2.4 | 48.0*
CCCCCCCCCCCCCCCC[n+]1ccccc1 | 94.7* | x | x | x | x | 13.0
Cc1ccsc1/C=N/NC(=O)CO | -3.6 | -2.3 | -2.2 | 6.8 | -5.2 | 0.0
COc1ccc(CCCC(=O)N/N=C/c2cccc(OC)c2O)cc1C | 52.3* | 1.4 | -12.9 | 20.2 | 5.3 | -366.5
O=C(C[C@@H]1C/C=C/CC[C@H](Cc2ccc(F)cc2)C(=O)OC[C@@H](Cc2ccccc2)NC1=O)N[C@H](CO)Cc1ccccc1 | 76.8* | -13.1 | 4.7 | x | 8.0 | 16.2
CCOC(=O)C1C(c2cc(OC)c(O)c(OC)c2)NC(=S)NC1(O)C(F)(F)F (stereo not given) | -1.7 | 5.1 | 4.2 | 53.1* | 4.6 | 5.3
Cc1nc2ccccc2c2oc(C(=O)N3CCc4ccccc43)cc12 | x | x | x | 26.2 | x | x
O=C(OCCN=C1NS(=O)(=O)c2ccccc21)c1ccco1 | -2.6 | 2.0 | 2.2 | 36.6 | 0.6 | 10.7
CCOc1ccc(-c2nnc(-c3cccs3)o2)cc1OCC | -8.3 | -32.7 | -12.5 | 11.1 | -7.1 | -300.8
CC12CCC(=O)C=C1CCC1C2CCC2(C)C(c3csc(N)n3)CCC12 (stereo not given) | 24.0 | x | x | x | x | 13.9
CC(=O)c1ccc(-c2cccc([C@H]3[C@@H]4C=CC[C@@H](C)[C@@H]4C(=O)N3Cc3ccccc3)c2)cc1 | 4.9 | x | -4.8 | x | x | 12.0
COC(=O)c1c[nH]c2c1-c1cc(C(=O)OCc3ccccc3)n(S(=O)(=O)c3ccc(C)cc3)c1C(=O)C2=O | 69.5* | x | x | x | x | 104.9*
COc1ccc(C=NNC(=O)NN=Cc2ccc(OC)c(OC)c2)cc1OC | 71.5* | x | x | x | x | -7.4
